Calls of active or inactive are those of the source.

Experiment [1] deals with PRMT1 (protein arginine N-methyltransferase 1). Briefly: small molecules binding arginine methyltransferase PRMT1 – biochemical, small-molecule microarray, 635 nm fluorescence, primary screen (AID 1088).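 Note: binding of Prmt1 protein to compounds spotted on small-molecule microarray slides.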 The settings on record: higher = more signal.
Experiment [2] in a line: growth effects on S. cerevisiae YJM789 – YJM789 clinical isolate, OD600, 24 h, basal, primary screen (AID 1089).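 Note: growth of clinical yeast isolate S. cerevisiae YJM 789 seeded 1000 cells per well; test concentration not given here.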 To be noted: higher = more signal, called active from +8 up or from −8 down.
Experiment [3] is described as follows: S. pombe growth modifiers, basal conditions – strain 972, OD600, 24 h, no modulator, primary screen (AID 1090).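 Note: basal condition with compound alone and no growth modifier present; test concentration not given here.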 To be noted: S. pombe 972 growth, higher = more signal, called active from +8 up or from −8 down.
Experiment [4] can be described thus: budding yeast growth modifiers under rapamycin – strain BY4716, OD600, 96 h, primary screen (AID 1091). Note: test concentration not given here. The settings on record: S. cerevisiae BY4716 + rapamycin, higher = more signal, called active from +8 up or from −8 down.
Experiment [5] addresses Torsin-1A-interacting protein 2 (Homo sapiens) (UniProt Q8NFQ8). Briefly: small molecules binding lysate-expressed LULL1 – cell lysate, human LULL1 lysate, 635/667 nm fluorescence, primary screen (AID 1092).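 Note: probe is lysate of COS7 cells overexpressing human LULL1; score merges per-feature 667 nm fluorescence with signal-to-noise.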 To be noted: small-molecule microarray, hLULL1 lysate binding, 635 nm fluorescence; higher = more signal.
Experiment [6] can be described thus: optical density change of DRC41 E. coli – strain DRC41, OD650, 24 h, E. coli filamentation project, primary screen (AID 1093).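 Note: MC1000 strain lacking acrAB efflux and sulA so SOS filamentation is blocked; test concentration not given here.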 To be noted: E. coli DRC41 growth, higher = more signal, called active from +8 up or from −8 down.
Experiment [7] is described as follows: probe aLefty2 binding to arrayed compounds – biochemical, biotinylated probe, 635/667 nm fluorescence, primary screen (AID 1094).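 Note: score merges spot fluorescence near 667 nm with spot signal-to-noise ratio.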 The settings on record: small-molecule microarray, higher = more signal.
Experiment [8] deals with Noggin (protein binding on small-molecule microarray). Briefly: small molecules binding Noggin protein – biochemical, 635/667 nm fluorescence, primary screen (AID 1095).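 Note: score merges 667 nm feature fluorescence with signal to noise over triplicate slides.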 To be noted: 635 nm fluorescence, higher = more signal.
Experiment [9] has as its target Neurogenic locus notch homolog protein 3 (Homo sapiens) (UniProt Q9UM47). Briefly: small molecules binding NOTCH3 protein – biochemical, 635/667 nm fluorescence, primary screen (AID 1096). To be noted: small-molecule microarray, 635 nm fluorescence, higher = more signal.
The nature of experiment [10]: probe aEGFR binding to arrayed compounds – biochemical, biotinylated probe, 635/667 nm fluorescence, primary screen (AID 1097).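 Note: probe is a biotinylated anti-EGFR antibody binding compounds printed on slides; score combines fluorescence near 667 nm and signal to noise of each spot.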 The settings on record: small-molecule microarray, higher = more signal.
For experiment [11], the system named is Plasmodium falciparum Sir2 (PF13_0152, Sir2A). Briefly: Plasmodium falciparum Sir2A binding compounds – biochemical, small-molecule microarray, 635 nm fluorescence, primary screen (AID 1098).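 Note: score merges spot fluorescence intensity with its signal-to-noise ratio.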 The settings on record: fluorescence 635 nm, higher = more signal.
A short description of experiment [12]: probe aDKK1 binding to arrayed compounds – biochemical, biotinylated probe, 635/667 nm fluorescence, primary screen (AID 1099).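 Note: score merges 667nm spot fluorescence with signal to noise across triplicate slides; reference of the scale not given here.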 The settings on record: small-molecule microarray, higher = more signal.
Experiment [13] in a line: probe aCHRDL2 binding to arrayed compounds – biochemical, biotinylated probe, 635/667 nm fluorescence, primary screen (AID 1100). To be noted: small-molecule microarray, higher = more signal.
Experiment [14] can be described thus: change in splice reporter luminescence, either direction, cell-based, HEK293, spliceosome inhibition project, primary screen (AID 1101).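 Note: HEK293 cells carrying a splicing-competent luciferase reporter gene; test concentration not given here.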 The settings on record: HEK293 splicing luciferase reporter, 24 h, higher = more signal, called active from +8 up or from −8 down.
In experiment [15] the target is Fibroblast growth factor 10 (Homo sapiens) (UniProt O15520). Briefly: compounds binding fibroblast growth factor 10 – biochemical, small-molecule microarray, 635 nm fluorescence, primary screen (AID 1102). The settings on record: FGF10 binding, fluorescence 635 nm, higher = more signal.
For experiment [16], the system named is glycogen synthase kinase-3 (GSK3A per assay name; protocol says GSK3B). Briefly: compounds binding glycogen synthase kinase-3 – biochemical, small-molecule microarray, 635 nm fluorescence, GSK3A, primary screen (AID 1103). Note: the record names both GSK3A and GSK3B. To be noted: fluorescence 635 nm, higher = more signal.
The target in experiment [17] is Epidermal growth factor receptor (Homo sapiens) (UniProt P00533). Briefly: compounds binding epidermal growth factor receptor – biochemical, small-molecule microarray, 635 nm fluorescence, primary screen (AID 1104).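 Note: score merges 667 nm emission intensity with spot signal to noise over triplicate slides.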 To be noted: EGFR binding, higher = more signal.
Experiment [18] concerns the target Follistatin-related protein 3 (Homo sapiens) (UniProt O95633). Briefly: compounds binding follistatin-related protein 3 – biochemical, small-molecule microarray, 635 nm fluorescence, primary screen (AID 1105).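 Note: score merges emission near 667 nm and signal to noise per printed spot across three slides.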 To be noted: FSTL3 binding, higher = more signal.
Experiment [19] concerns the target Dickkopf-related protein 1 (Homo sapiens) (UniProt O94907). Briefly: small molecules binding DKK1 protein – biochemical, small-molecule microarray, 635 nm fluorescence scan, primary screen (AID 1106).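 Note: score merges emission near 667 nm with signal to noise over three replicate slides.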 The settings on record: higher = more signal.
For experiment [20], the system named is Inhibin beta A chain (activin A). Briefly: small molecules binding activin A – biochemical, small-molecule microarray, 635 nm fluorescence scan, primary screen (AID 1107).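 Note: mouse activin A protein probed at 4.33 µg/mL on printed slides; score merges bound-protein fluorescence near 667 nm with spot signal-to-noise.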 The settings on record: INHBA, higher = more signal.

Torsin-1A-interacting protein 2 (Homo sapiens), sequence (Q8NFQ8 whole entry, looked up): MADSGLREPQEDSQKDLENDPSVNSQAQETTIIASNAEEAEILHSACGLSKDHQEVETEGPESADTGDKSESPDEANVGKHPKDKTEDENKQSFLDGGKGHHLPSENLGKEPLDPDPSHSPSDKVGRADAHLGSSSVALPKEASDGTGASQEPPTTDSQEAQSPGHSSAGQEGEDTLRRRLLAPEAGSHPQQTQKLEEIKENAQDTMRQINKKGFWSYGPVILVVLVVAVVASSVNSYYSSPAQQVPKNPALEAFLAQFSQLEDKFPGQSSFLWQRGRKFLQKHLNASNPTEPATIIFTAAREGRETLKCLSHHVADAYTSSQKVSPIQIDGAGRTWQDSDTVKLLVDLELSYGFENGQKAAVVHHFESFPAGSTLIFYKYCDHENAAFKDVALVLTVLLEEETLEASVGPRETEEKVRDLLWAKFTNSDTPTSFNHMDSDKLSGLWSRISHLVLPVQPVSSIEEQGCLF
Dickkopf-related protein 1 (Homo sapiens), sequence (O94907 whole entry, looked up): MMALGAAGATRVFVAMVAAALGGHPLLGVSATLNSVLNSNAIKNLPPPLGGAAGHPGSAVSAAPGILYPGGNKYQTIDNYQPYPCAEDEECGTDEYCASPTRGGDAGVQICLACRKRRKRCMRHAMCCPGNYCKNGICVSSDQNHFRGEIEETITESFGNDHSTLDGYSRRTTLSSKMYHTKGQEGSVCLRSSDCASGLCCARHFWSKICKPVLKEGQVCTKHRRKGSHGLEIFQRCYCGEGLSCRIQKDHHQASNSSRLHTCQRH
Fibroblast growth factor 10 (Homo sapiens), sequence (O15520 whole entry, looked up): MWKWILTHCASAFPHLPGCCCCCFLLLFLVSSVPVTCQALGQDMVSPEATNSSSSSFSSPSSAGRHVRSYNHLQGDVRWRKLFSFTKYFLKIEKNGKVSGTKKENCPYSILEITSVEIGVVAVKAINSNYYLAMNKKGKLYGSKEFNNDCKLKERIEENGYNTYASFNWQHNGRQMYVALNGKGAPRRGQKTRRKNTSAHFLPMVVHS
Epidermal growth factor receptor (Homo sapiens), sequence (P00533 whole entry, looked up): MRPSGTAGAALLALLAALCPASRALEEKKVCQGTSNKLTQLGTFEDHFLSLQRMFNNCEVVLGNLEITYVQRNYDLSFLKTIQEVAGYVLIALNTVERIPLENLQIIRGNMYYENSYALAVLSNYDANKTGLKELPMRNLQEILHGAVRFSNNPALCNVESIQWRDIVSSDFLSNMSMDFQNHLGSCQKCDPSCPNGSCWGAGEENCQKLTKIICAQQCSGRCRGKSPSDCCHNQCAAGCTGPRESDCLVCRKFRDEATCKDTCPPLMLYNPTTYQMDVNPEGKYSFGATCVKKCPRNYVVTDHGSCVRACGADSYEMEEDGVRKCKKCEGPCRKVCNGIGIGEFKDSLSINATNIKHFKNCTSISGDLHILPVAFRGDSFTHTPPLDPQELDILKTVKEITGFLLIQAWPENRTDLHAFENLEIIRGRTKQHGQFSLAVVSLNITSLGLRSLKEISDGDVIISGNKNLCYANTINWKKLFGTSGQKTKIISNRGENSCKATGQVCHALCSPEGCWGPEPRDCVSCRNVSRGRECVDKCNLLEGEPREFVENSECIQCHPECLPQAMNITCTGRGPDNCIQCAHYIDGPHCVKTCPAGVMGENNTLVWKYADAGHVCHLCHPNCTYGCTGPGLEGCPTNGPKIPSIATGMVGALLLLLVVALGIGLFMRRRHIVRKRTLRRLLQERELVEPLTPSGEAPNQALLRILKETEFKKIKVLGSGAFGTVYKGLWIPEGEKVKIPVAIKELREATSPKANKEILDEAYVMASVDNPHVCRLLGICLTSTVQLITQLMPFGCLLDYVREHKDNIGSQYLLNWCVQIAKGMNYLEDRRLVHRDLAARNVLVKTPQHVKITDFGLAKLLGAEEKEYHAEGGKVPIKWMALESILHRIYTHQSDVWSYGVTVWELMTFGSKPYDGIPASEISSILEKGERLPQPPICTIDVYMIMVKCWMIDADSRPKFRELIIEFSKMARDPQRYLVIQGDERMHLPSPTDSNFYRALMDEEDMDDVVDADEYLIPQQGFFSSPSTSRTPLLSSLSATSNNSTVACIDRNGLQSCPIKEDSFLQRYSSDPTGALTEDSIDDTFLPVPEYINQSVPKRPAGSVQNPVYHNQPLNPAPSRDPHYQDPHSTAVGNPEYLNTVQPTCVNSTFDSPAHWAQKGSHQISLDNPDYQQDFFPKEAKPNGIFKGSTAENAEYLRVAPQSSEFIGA
Neurogenic locus notch homolog protein 3 (Homo sapiens), sequence (Q9UM47 whole entry, looked up): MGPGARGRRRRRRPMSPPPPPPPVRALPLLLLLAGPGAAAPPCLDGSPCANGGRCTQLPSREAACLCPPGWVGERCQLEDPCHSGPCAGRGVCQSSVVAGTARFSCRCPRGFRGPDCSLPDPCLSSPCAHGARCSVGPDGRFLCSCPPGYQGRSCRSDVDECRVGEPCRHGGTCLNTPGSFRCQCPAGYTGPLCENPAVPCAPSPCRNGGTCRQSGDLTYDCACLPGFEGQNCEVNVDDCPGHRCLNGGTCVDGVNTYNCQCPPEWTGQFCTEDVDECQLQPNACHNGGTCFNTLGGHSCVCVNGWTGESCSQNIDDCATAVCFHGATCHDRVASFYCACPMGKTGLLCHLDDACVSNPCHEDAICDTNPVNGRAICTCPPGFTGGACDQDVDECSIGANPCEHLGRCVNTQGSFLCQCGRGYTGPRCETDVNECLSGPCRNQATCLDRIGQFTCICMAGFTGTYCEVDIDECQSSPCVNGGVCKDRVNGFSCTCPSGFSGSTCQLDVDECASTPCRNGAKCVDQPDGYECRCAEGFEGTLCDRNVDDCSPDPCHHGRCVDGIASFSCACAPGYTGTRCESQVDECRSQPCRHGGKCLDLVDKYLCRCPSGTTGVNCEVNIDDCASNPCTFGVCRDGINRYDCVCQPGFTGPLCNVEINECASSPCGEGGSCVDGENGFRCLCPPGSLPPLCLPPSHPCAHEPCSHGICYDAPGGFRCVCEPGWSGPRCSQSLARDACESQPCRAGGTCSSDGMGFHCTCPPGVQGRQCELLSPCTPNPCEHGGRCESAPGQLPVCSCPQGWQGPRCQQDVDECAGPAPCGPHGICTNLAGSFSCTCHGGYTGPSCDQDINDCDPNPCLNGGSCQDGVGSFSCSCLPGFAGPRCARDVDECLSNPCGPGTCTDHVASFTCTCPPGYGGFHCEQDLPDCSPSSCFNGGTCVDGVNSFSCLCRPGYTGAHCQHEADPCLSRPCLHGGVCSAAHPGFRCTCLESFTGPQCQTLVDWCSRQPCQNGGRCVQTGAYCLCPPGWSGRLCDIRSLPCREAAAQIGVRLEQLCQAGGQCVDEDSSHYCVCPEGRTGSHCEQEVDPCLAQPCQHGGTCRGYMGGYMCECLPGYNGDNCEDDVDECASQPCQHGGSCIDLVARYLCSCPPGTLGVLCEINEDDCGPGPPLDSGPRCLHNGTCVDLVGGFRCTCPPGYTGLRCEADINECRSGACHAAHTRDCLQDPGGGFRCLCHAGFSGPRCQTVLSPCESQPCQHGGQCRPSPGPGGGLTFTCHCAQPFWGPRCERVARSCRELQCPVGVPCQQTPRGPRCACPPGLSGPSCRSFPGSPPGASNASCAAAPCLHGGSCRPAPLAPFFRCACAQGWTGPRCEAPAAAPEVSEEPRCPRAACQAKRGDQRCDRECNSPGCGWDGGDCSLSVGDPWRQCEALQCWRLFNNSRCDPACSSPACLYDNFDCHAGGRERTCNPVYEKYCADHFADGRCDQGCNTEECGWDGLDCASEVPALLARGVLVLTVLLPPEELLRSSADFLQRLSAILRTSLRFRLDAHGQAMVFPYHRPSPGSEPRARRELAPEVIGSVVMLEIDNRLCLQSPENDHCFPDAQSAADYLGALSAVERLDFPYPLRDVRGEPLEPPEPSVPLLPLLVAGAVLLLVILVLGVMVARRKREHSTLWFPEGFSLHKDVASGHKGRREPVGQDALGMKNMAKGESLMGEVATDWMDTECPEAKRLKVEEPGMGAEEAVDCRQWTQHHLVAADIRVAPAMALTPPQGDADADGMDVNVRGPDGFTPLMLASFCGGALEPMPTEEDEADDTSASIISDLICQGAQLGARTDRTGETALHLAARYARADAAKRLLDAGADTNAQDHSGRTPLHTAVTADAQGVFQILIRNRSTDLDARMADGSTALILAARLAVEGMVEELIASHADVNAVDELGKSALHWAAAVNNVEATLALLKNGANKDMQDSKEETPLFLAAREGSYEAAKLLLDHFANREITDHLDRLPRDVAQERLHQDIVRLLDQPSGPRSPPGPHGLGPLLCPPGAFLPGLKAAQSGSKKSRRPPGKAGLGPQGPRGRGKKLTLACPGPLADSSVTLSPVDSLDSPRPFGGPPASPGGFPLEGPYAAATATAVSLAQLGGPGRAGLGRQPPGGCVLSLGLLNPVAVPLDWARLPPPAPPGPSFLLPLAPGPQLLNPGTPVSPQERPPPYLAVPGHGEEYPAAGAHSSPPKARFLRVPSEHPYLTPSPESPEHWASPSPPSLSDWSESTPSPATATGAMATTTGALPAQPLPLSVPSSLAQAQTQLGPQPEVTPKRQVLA
Follistatin-related protein 3 (Homo sapiens), sequence (O95633 whole entry, looked up): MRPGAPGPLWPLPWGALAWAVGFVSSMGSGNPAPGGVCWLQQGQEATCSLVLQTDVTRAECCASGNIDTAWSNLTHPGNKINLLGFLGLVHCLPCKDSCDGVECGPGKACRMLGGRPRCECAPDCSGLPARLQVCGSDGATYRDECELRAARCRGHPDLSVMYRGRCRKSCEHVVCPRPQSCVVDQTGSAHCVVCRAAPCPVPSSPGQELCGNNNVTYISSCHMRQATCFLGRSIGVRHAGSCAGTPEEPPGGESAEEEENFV

Take `CO[C@H]1O[C@H](CO)[C@@H](OC(=O)CCc2ccccc2)[C@@H]2OC(=O)[C@@H](Cc3ccccc3)C/C=C/C[C@H](Cc3ccccc3)C(=O)O[C@@H]12`: the composite z-score in experiment [1] was 1.35; in experiment [5], 1.25; in experiment [7] it was -0.119; in experiment [8], 0.435; in experiment [9], 0.922; in experiment [10], -0.067. For the same compound, the composite z-score is 0.228 in experiment [11]; 0.253 in experiment [12]; 0.585 in experiment [13]; 0.469 in [15]; 0.714 in [16]; -0.199 in experiment [17]. Further, the figures for the composite z-score in experiment [18], in [19] and in [20] were 1.11, 0.46 and 0.925, respectively. Further, the z-score is -0.0668 (inactive) in experiment [2]; 0.0286 (inactive) in experiment [3]; 5.61 (inactive) in experiment [4]; 0.241 (inactive) in [6]; -1.57 (inactive) in [14].
With `C=C(COC)/C(=C/C[C@H](OC(=O)c1ccncc1)c1ccccc1OCCO)c1cc(C(=O)OC)ccc1OC`, the composite z-score in experiment [1] was 1.44; in experiment [5], 2.65; in [7] it was -0.157; in experiment [8], 1.23; in experiment [9], 1.04; in [10], 0.146. Besides, the composite z-score in experiment [11] was 0.515; in experiment [12], -0.0213; in [13], -0.331; in experiment [15], 1.25; in experiment [16], 0.684; in experiment [17], 0.0709. The composite z-score is 1.33 in experiment [18], 0.242 in experiment [19] and 1 in experiment [20]. In addition, the z-score in [2] was -0.819 (inactive); in experiment [3], -0.925 (inactive); in [4], -0.498 (inactive); in experiment [6], 0.0572 (inactive); in experiment [14], -0.0627 (inactive).
With `C=CCOC(=O)[C@@]1(Cc2ccccc2)C[C@H]2CO[C@H](c3ccc(OC)cc3)N2C1=O`, the composite z-score is 0.262 in experiment [1]; 0.317 in [5]; -0.126 in [7]; 0.224 in [8]; 0.408 in experiment [9]; -0.15 in [10]. For the same compound, the composite z-score is 0.335 in experiment [11]; -0.0298 in experiment [12]; -0.0084 in experiment [13]; 0.25 in experiment [15]; -0.0535 in [16]; 0.201 in experiment [17]. The composite z-score came to 0.2 in experiment [18], 0.286 in [19] and 0.351 in experiment [20]. Besides, the z-score in [2] was -2.65 (inactive); in [3], -3.58 (inactive); in [4], 0.0326 (inactive); in experiment [6], 0.1 (inactive); in experiment [14], -0.543 (inactive).
As for `NCCCCCNC(=O)[C@H]1C[C@H]2C(=O)N3CCC[C@H]3C(=O)N2[C@H]1c1cccc(OCCO)c1`, the composite z-score is 1.56 in [1]; 3.15 in experiment [5]; 0.767 in experiment [7]; -0.321 in [8]; 0.0389 in experiment [9]; 0.102 in experiment [10]. Also, the composite z-score in experiment [11] is 0.685; in experiment [12], 0.583; in [13], 1.1; in experiment [15], 0.68; in [16], 0.703; in experiment [17], -0.525. Further, the results for the composite z-score in [18], in experiment [19] and in [20] were -0.515, -0.331 and 0.896, respectively. For the same compound, the z-score is 0.372 (inactive) in [2]; -1.53 (inactive) in [3]; 0.674 (inactive) in experiment [4]; 0.0425 (inactive) in experiment [6]; 0.125 (inactive) in [14].
For the compound `COC(=O)C1=CC(CCCO)=CC(c2cccs2)N(C)C=C1C(=O)OC` (stereo not given), the composite z-score in experiment [1] is 0.0782; in experiment [5], 1.6; in experiment [7], 0.0099; in experiment [8] it was -0.561; in [9] it was 0.275; in experiment [10], -0.0034. Moreover, the composite z-score was 1.52 in experiment [11]; 0.122 in experiment [12]; 0.187 in experiment [13]; -0.604 in experiment [15]; -1.39 in [16]; -0.904 in [17]. Further, the composite z-score in experiment [18] was 0.0507; in experiment [19] it was -0.442; in experiment [20] it was 0.788. Besides, the z-score is 0.112 (inactive) in experiment [2]; 0.009 (inactive) in experiment [3]; 0.241 (inactive) in [4]; 0.39 (inactive) in [6]; 0.844 (inactive) in [14].

Source of the values: PubChem BioAssay.
